# From PubChem BioAssay
# Active and inactive are the calls of the source. Unless noted, how the calls were made is not given here.
# Columns and labels:
# [1] = compound effects on lung adenocarcinoma cell viability – A549, calcein-AM fluorescence, 48 h, basal, profiling panel (AID 1162); details: higher = more signal; further: test concentration not given here
# [2] = compound effects on differentiated 3T3-L1 adipocyte viability – cell-based, 3T3-L1 adipocytes, calcein-AM fluorescence, 48 h, basal, profiling panel (AID 1163); details: 3T3-L1 adipocytes viability, higher = more signal; further: test concentration not given here
# [3] = compound effects on hepatocellular carcinoma cell viability – HepG2, calcein-AM fluorescence, 48 h, basal, profiling panel (AID 1164); details: higher = more signal; further: test concentration not given here
# [4] = compound effects on multiple myeloma cell viability – MM1S, calcein-AM fluorescence, 48 h, basal, profiling panel (AID 1165); details: higher = more signal;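 further: viability of MM1S multiple myeloma cells under basal unstimulated conditions; test concentration not given here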
# [5] = calcein-AM signal in unstimulated myeloma cells – cell-based, calcein-AM fluorescence, 48 h, PK04 Diversity Set, profiling panel (AID 1166); details: RPMI8226 myeloma viability, higher = more signal;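 further: cells grown under basal conditions without added stimulus; test concentration not given here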
# [6] = JC-1 mitochondrial signal, unstimulated HepG2 cells – cell-based, JC-1 fluorescence, 24 h, 100 nL compound, profiling panel (AID 1167); details: HepG2 mitochondrial potential, higher = more signal; further: test concentration not given here
# [7] = JC-1 mitochondrial signal, unstimulated adipocytes – cell-based, JC-1 fluorescence, 3T3-L1 adipocytes, 24 h, 100 nL compound, profiling panel (AID 1168); details: JC-1 mitochondrial fluorescence, higher = more signal, called active from +8 up or from −8 down; further: test concentration not given here
# [8] = JC-1 mitochondrial signal, unstimulated myeloma cells – cell-based, JC-1 fluorescence, RPMI8226, 24 h, 100 nL compound, profiling panel (AID 1169); details: JC-1 mitochondrial potential fluorescence, higher = more signal; further: test concentration not given here
# [9] = JC-1 mitochondrial signal, unstimulated MM1S myeloma – cell-based, JC-1 fluorescence, 24 h, 100 nL compound, profiling panel (AID 1170); details: MM1S mitochondrial potential, higher = more signal; further: test concentration not given here
# [10] = resazurin metabolic signal in A549 cells – cell-based, resazurin fluorescence, 24 h, PK04 Diversity Set, profiling panel (AID 1171); details: A549 viability, higher = more signal, called active from +8 up or from −8 down; further: test concentration not given here
# [11] = resazurin metabolic signal in HepG2 cells – cell-based, resazurin fluorescence, 24 h, PK04 Diversity Set, profiling panel (AID 1172); details: HepG2 viability, higher = more signal; further: test concentration not given here
# [12] = budding yeast growth changes without added modifier – OD600, strain BY4716, 24 h, basal condition, primary screen (AID 1173); details: S. cerevisiae BY4716 growth, OD600, 24 h; higher = more signal, called active from +8 up or from −8 down
# [13] = viability profiling in MM1S myeloma cells – cell-based, resazurin fluorescence, basal, 24 h, PK04 Diversity Set, profiling panel (AID 1174); details: higher = more signal, called active from +8 up or from −8 down; further: test concentration not given here
# [14] = target: Dihydroorotate dehydrogenase (quinone), mitochondrial (Plasmodium falciparum (isolate 3D7)) (UniProt Q08210); experiment: inhibition of P. falciparum DHODH – biochemical, C-terminal His tag, absorbance 600 nm, primary screen (AID 1175); details: PfDHODH enzyme, DCIP absorbance 600 nm; higher = more signal, called active from +8 up or from −8 down;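 further: recombinant parasite enzyme with a five histidine tag at its C terminus; test concentration not given here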
# [15] = inhibition of PAO1 biofilm formation – strain PAO1, LB-PBS medium, absorbance 600 nm, primary screen (AID 1176); further: test concentration not given here; details: P. aeruginosa PAO1 growth/biofilm, A600, 12 h; higher = more signal
# [16] = growth modulation of vineyard yeast isolate – strain RM11-1a, OD600, basal, 24 h, primary screen (AID 1177);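 further: cultures grown under basal conditions with no added stressor; test concentration not given here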; details: S. cerevisiae RM11-1a growth, OD600, 24 h; higher = more signal, called active from +8 up or from −8 down
# [17] = growth of efflux-deficient E. coli DRC39 – strain DRC39, OD650, 24 h, E. coli filamentation inducers, primary screen (AID 1178);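 further: growth measured as culture turbidity by optical density at 650 nm; test concentration not given here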; details: E. coli DRC39 acrAB, higher = more signal, called active from +8 up or from −8 down
# [18] = growth of efflux-deficient E. coli DRC39 – strain DRC39, OD650, 48 h, E. coli filamentation inducers, primary screen (AID 1179);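 further: screen aims at cell division blockers that make cells filament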; details: E. coli DRC39 delta-acrAB growth, higher = more signal, called active from +8 up or from −8 down
# [19] = viability profiling in RPMI8226 myeloma cells – cell-based, resazurin fluorescence, basal, 24 h, PK04 Diversity Set, profiling panel (AID 1180); details: higher = more signal;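 further: RPMI8826 multiple myeloma cell line at 5000 cells per well; test concentration not given here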
# [20] = target: E3 ubiquitin-protein ligase XIAP (Homo sapiens) (UniProt P98170); experiment: small molecules binding XIAP protein – biophysical, small-molecule microarray, fluorescence 635 nm, primary screen (AID 1181); details: higher = more signal;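 further: score merges 667 nm emission and signal to noise over triplicate slides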
# Chain of E3 ubiquitin-protein ligase XIAP (Homo sapiens) (P98170 whole entry, looked up): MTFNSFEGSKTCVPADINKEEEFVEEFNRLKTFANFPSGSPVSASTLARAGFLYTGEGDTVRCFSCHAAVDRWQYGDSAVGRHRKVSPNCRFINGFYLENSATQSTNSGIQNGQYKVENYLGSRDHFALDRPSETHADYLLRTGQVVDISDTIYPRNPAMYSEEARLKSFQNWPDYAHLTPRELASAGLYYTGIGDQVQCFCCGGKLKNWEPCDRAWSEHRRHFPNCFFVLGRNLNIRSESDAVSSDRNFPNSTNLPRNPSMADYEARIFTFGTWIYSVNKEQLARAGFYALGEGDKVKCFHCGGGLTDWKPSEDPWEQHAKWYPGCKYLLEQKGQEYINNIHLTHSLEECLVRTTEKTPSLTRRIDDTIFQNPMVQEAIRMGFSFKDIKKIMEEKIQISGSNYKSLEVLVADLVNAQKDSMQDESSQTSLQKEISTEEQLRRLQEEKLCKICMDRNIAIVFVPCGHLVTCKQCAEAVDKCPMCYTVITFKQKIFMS
# Chain of Dihydroorotate dehydrogenase (quinone), mitochondrial (Plasmodium falciparum (isolate 3D7)) (Q08210 whole entry, looked up): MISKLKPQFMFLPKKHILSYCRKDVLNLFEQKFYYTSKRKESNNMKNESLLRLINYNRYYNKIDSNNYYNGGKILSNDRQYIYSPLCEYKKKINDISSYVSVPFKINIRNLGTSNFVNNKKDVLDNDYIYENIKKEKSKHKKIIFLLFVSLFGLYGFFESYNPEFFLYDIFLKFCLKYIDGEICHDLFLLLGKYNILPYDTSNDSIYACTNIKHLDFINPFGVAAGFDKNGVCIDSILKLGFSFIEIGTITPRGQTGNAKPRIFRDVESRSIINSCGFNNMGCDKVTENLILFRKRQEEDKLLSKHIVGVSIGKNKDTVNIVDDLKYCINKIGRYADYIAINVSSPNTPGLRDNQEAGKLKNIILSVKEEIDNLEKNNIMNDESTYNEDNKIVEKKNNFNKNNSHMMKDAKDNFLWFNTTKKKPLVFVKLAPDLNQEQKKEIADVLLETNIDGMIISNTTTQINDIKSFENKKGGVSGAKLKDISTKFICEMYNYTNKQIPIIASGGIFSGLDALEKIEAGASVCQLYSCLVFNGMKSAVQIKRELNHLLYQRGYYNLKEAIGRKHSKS
Structure (SMILES),z-score [1],z-score [2],z-score [3],z-score [4],z-score [5],z-score [6],z-score [7],z-score [8],z-score [9],z-score [10],z-score [11],z-score [12],z-score [13],composite z-score [14],z-score [15],z-score [16],z-score [17],z-score [18],z-score [19],composite z-score [20]
C=CC[C@]1(C(=O)O)N=C(c2ccc(OCCCO)cc2)O[C@H]1c1ccccc1N=[N+]=[N-],0.144,0.722,-0.489,-2.19,-0.0144,0.0206,0.504 (inactive),-0.837,-0.783,0.909 (inactive),0.912,-0.761 (inactive),0.777 (inactive),0.589 (inactive),-1.1 (inactive),1.21 (inactive),2.63 (inactive),1.65 (inactive),0.248,-0.0095
O=C(NCc1ccccc1)c1ccc(Br)cc1[N+](=O)[O-],-0.787,0.0153,0.0565,-0.0086,0.287,-0.0457,0.346 (inactive),-0.745,0.189,0.0828 (inactive),0.0759,-2.42 (inactive),0.0636 (inactive),-1.37 (inactive),-0.131 (inactive),-0.465 (inactive),0.986 (inactive),-0.411 (inactive),-0.447,-0.127
N#Cc1ccc(NN2C(C(O)CCc3ccccc3)C=CC3C(=O)N(c4ccccc4)C(=O)C32)cc1 (stereo not given),0.422,-0.191,1.18,0.197,-0.0961,-0.256,-0.0951 (inactive),0.245,0.419,0.197 (inactive),-0.618,-0.333 (inactive),-0.611 (inactive),-2.09 (inactive),1.01 (inactive),-1.97 (inactive),0.143 (inactive),0.7 (inactive),-0.152,-0.127
CC[C@@H]1C=C(C(=O)O)[C@H](c2ccccc2)N1S(=O)(=O)c1ccc([N+](=O)[O-])cc1,-0.353,-0.49,0.271,0.0363,0.0806,0.414,-0.375 (inactive),0.769,-0.877,0.0551 (inactive),0.244,0.736 (inactive),-0.253 (inactive),0.264 (inactive),-0.461 (inactive),-0.1 (inactive),-2.44 (inactive),-1.84 (inactive),0.0416,0.101
O=C1c2ccccc2[C@@]2(Cc3ccccc3N(CC(F)(F)F)C2=O)[C@H](c2ccc(CO)cc2)N1C1CCCCC1,-0.449,0.747,-0.0145,0.129,-1.27,-0.0304,0.701 (inactive),1.06,0.933,0.304 (inactive),-0.0665,0.713 (inactive),1.07 (inactive),-24.3 (active),0.379 (inactive),-0.572 (inactive),0.172 (inactive),-0.411 (inactive),0.748,-0.2
COc1ccc([C@H]2C[C@H]3C(Br)=C[C@]2(OC)C(=O)[C@]32CO2)cc1,-0.909,-0.105,-1.19,-2.1,-0.393,-2.15,-0.414 (inactive),-1.07,-0.717,0.596 (inactive),0.531,-3.26 (inactive),-0.677 (inactive),-0.314 (inactive),0.662 (inactive),-0.173 (inactive),0.238 (inactive),0.205 (inactive),-0.139,-0.0599
COCCCNC(=O)[C@@]1(c2ccc([N+](=O)[O-])cc2)CC(=O)N(C2CCCCC2)[C@@H]1c1ccc(CO)cc1,0.286,0.0134,0.366,-0.214,-0.0968,0.437,-0.605 (inactive),0.00327,0.509,0.902 (inactive),0.172,-0.27 (inactive),0.337 (inactive),-0.0394 (inactive),0.814 (inactive),-0.491 (inactive),-0.131 (inactive),-0.346 (inactive),0.946,0.147
CCOC(=O)C1=CCC(c2cccc3ccccc23)N(S(=O)(=O)c2ccc(C)cc2)C1 (stereo not given),-0.989,-1,-0.106,-0.0257,0.291,1.98,-0.759 (inactive),-0.498,-1.64,-0.658 (inactive),-0.739,0.66 (inactive),-1.56 (inactive),-0.384 (inactive),0.518 (inactive),-0.225 (inactive),-0.601 (inactive),0.0759 (inactive),-3.43,0.397
O=C1C2C=CC(C(O)C(c3ccccc3)c3ccccc3)N(Nc3ccc([N+](=O)[O-])cc3)C2C(=O)N1c1ccccc1 (stereo not given),-0.727,-0.97,0.585,-0.224,-0.986,0.581,-0.735 (inactive),0.213,-1.44,0.452 (inactive),0.867,0.852 (inactive),0.0597 (inactive),0.665 (inactive),0.89 (inactive),0.601 (inactive),-1.12 (inactive),0.058 (inactive),-1.03,0.0553
